Data: paper PMC7862700, “An all-to-all approach to the identification of sequence-specific readers for epigenetic DNA modifications on cytosine”

Assays:
Assay in all cases: DAPPL (digital affinity profiling via proximity ligation, sequencing); 10 mM Tris-HCl pH 7.5, 50 mM NaCl, 1 mM DTT, 4% glycerol, room temperature, 30 min; GST-TFs on glutathione beads, 16-mer random dsDNA library, 0.1% formaldehyde crosslink after washing; high values mean tight binding
[1] = biological target: T1, FLI1 (Homo sapiens, UniProt Q01543 1-452); details: protein: recombinant; tags: N-terminal GST; dsDNA, one strand shown
T1 sequence: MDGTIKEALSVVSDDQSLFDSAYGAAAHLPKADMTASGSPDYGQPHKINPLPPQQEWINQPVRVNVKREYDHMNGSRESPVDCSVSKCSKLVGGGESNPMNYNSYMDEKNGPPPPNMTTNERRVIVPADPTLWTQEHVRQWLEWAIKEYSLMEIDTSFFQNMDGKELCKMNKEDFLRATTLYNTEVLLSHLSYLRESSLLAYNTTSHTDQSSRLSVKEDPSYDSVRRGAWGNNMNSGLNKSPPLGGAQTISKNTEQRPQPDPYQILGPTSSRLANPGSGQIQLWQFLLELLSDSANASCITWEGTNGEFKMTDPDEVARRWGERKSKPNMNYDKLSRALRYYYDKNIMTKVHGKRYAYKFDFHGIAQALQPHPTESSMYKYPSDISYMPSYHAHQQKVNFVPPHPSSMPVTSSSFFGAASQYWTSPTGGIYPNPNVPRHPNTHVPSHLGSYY
Outline: (§1)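 Pools of DNA-barcoded human transcription factors, expressed in yeast as GST fusions on glutathione beads and combined with a tag-only sample, were incubated with 200 nmole of a 16-mer random double-stranded DNA library. Incubation took 30 min at room temperature in Tris/NaCl/DTT/glycerol buffer and was followed by washing, 0.1% formaldehyde crosslinking, proximity ligation (BsaI/T4 ligase, 1 h, 37 °C), PCR amplification and sequencing on an Illumina NextSeq500. Binding signal is the ratio of a hexamer's read frequency for a factor to its frequency for the tag-only sample.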

[2] = biological target: T2, ELK1 (Homo sapiens, UniProt P19419 1-428); details: protein: recombinant; tags: N-terminal GST; dsDNA, one strand shown
T2 sequence: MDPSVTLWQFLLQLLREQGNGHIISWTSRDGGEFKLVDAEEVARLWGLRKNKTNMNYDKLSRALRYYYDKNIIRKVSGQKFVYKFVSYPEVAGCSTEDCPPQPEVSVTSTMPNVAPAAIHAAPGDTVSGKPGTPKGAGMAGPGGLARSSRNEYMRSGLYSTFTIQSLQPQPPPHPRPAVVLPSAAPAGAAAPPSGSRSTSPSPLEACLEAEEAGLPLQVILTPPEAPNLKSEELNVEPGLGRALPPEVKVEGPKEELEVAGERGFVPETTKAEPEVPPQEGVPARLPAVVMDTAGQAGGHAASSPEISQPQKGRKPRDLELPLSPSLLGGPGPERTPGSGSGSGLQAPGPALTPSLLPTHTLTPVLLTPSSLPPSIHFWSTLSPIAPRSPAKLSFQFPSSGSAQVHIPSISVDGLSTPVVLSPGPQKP
Outline: as §1

[3] = biological target: T3, GABPA (Homo sapiens, UniProt Q06546 1-454); details: protein: recombinant; tags: N-terminal GST; dsDNA, one strand shown
T3 sequence: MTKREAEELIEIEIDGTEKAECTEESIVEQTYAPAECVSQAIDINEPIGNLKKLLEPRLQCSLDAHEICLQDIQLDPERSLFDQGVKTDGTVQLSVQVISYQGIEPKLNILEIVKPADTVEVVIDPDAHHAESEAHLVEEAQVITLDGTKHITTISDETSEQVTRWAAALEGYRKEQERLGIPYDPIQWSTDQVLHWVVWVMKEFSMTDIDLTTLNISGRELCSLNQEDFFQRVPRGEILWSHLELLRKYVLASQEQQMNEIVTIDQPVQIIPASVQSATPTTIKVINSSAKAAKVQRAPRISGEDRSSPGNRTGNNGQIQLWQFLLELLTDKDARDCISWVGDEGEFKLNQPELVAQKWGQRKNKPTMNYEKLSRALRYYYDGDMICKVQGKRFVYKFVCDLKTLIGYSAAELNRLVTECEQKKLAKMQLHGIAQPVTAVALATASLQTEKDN
Outline: as §1

[4] = biological target: T4, ERG (Homo sapiens, UniProt P11308 1-479); details: protein: recombinant; tags: N-terminal GST; dsDNA, one strand shown
T4 sequence: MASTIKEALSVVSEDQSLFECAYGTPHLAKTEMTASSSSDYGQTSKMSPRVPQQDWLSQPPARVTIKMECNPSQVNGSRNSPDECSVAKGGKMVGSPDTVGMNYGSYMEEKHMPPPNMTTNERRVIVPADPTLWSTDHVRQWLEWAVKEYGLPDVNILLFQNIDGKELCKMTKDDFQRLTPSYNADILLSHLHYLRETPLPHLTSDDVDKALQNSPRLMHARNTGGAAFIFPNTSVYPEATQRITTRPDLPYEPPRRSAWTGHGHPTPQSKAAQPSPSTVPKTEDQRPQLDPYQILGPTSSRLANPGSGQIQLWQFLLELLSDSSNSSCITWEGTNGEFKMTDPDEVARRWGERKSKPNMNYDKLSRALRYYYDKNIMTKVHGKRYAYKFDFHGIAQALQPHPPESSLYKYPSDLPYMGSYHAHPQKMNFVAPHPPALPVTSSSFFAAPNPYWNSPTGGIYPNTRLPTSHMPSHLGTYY
Outline: as §1

[5] = biological target: ELF1 (Homo sapiens, UniProt P32519 1-619); details: protein: recombinant; tags: N-terminal GST; dsDNA, one strand shown
Outline: as §1

[6] = biological target: T5, EHF (Homo sapiens, UniProt Q9NZC4 1-300); details: protein: recombinant; tags: N-terminal GST; dsDNA, one strand shown
T5 sequence: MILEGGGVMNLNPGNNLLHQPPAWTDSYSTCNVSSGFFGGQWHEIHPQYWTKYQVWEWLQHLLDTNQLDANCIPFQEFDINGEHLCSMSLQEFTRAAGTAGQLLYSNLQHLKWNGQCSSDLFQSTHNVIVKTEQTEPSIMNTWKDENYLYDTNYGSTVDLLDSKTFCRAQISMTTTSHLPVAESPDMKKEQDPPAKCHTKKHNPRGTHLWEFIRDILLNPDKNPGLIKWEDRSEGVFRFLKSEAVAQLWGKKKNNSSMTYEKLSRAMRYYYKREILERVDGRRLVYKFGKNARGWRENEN
Outline: as §1

[7] = biological target: SPI1 (Homo sapiens, UniProt P17947 1-270); details: protein: recombinant; tags: N-terminal GST; dsDNA, one strand shown
Outline: as §1

[8] = biological target: SPIB (Homo sapiens, UniProt Q01892 1-262); details: protein: recombinant; tags: N-terminal GST; dsDNA, one strand shown
Outline: as §1

[9] = biological target: T6, ELK3 (Homo sapiens, UniProt P41970 1-407); details: protein: recombinant; tags: N-terminal GST; dsDNA, one strand shown
T6 sequence: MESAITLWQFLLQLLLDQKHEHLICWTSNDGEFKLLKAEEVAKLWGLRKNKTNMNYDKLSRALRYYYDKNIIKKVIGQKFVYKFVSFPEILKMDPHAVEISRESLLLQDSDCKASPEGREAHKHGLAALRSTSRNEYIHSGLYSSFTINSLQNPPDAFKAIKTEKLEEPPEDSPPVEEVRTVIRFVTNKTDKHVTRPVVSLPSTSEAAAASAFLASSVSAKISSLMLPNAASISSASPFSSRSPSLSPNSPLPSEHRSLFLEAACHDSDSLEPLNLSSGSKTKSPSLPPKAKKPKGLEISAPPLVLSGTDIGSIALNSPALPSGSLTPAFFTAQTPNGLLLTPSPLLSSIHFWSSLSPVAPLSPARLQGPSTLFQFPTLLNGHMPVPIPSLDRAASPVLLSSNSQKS
Outline: as §1

[10] = biological target: T7, FEV (Homo sapiens, UniProt Q99581 1-238); details: protein: recombinant; tags: N-terminal GST; dsDNA, one strand shown
T7 sequence: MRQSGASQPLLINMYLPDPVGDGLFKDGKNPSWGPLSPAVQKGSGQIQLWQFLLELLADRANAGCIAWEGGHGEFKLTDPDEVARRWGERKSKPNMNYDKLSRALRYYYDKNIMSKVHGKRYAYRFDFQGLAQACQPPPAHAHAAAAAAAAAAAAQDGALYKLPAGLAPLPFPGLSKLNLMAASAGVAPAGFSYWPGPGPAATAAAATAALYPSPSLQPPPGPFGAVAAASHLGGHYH
Outline: as §1

[11] = biological target: ETV5 (Homo sapiens, UniProt P41161 1-510); details: protein: recombinant; tags: N-terminal GST; dsDNA, one strand shown
Outline: as §1

[12] = biological target: HSF1 (Homo sapiens, UniProt Q00613 1-529); details: protein: recombinant; tags: N-terminal GST; chain copies: 3; dsDNA, one strand shown
Outline: as §1

[13] = biological target: T8, SPIC (Homo sapiens, UniProt Q8N5J4 1-248); details: protein: recombinant; tags: N-terminal GST; dsDNA, one strand shown
T8 sequence: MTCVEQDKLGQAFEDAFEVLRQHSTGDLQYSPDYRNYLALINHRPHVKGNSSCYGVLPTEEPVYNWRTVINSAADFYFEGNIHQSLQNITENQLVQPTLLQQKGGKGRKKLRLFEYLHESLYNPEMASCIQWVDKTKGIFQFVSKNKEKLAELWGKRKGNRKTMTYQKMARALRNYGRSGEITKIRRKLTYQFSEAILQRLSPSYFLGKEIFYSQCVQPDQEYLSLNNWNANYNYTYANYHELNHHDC
Outline: as §1

[14] = biological target: ELF4 (Homo sapiens, UniProt Q99607 1-663); details: protein: recombinant; tags: N-terminal GST; dsDNA, one strand shown
Outline: as §1

[15] = biological target: T9, ELK4 (Homo sapiens, UniProt P28324-2 1-405); details: protein: recombinant; tags: N-terminal GST; dsDNA, one strand shown
T9 sequence: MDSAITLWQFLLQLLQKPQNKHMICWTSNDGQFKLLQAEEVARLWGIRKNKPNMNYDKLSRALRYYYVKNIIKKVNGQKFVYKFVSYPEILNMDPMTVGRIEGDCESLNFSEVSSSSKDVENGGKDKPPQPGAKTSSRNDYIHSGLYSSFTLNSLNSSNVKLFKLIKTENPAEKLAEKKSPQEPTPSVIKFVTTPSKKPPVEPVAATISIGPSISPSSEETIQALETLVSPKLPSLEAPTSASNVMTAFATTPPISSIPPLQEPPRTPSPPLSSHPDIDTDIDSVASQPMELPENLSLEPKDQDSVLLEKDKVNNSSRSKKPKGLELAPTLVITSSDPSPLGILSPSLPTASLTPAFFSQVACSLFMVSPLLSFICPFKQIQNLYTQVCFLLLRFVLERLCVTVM
Outline: as §1

[16] = biological target: T10, ETV2 (Homo sapiens, UniProt O00321 1-342); details: protein: recombinant; tags: N-terminal GST; dsDNA, one strand shown
T10 sequence: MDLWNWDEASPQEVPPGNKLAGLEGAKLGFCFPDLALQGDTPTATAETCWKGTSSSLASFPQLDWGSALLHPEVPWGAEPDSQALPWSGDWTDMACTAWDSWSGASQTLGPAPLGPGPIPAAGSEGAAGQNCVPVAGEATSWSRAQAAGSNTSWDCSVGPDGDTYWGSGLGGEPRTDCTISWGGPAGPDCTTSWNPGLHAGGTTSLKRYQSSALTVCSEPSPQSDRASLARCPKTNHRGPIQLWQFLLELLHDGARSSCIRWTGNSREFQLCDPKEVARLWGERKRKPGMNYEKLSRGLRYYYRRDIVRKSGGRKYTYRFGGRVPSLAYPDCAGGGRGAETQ
Outline: as §1

[17] = biological target: T11, ELF3 (Homo sapiens, UniProt P78545 1-371); details: protein: recombinant; tags: N-terminal GST; dsDNA, one strand shown
T11 sequence: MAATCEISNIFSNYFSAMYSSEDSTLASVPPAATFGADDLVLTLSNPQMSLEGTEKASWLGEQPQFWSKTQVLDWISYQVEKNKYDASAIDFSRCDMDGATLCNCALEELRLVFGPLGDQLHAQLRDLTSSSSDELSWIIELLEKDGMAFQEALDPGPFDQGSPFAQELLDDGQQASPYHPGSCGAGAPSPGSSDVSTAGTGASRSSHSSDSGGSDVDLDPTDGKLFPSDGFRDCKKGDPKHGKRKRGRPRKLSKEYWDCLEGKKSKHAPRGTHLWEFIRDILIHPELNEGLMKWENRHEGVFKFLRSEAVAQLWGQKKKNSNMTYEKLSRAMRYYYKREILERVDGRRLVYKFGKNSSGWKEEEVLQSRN
Outline: as §1

[18] = biological target: CRX (Homo sapiens, UniProt O43186 1-299); details: protein: recombinant; tags: N-terminal GST; dsDNA, one strand shown
Outline: as §1

[19] = biological target: ETV1 (Homo sapiens, UniProt P50549 1-477); details: protein: recombinant; tags: N-terminal GST; dsDNA, one strand shown
Outline: as §1

Chain of ELF1 (P32519 whole entry): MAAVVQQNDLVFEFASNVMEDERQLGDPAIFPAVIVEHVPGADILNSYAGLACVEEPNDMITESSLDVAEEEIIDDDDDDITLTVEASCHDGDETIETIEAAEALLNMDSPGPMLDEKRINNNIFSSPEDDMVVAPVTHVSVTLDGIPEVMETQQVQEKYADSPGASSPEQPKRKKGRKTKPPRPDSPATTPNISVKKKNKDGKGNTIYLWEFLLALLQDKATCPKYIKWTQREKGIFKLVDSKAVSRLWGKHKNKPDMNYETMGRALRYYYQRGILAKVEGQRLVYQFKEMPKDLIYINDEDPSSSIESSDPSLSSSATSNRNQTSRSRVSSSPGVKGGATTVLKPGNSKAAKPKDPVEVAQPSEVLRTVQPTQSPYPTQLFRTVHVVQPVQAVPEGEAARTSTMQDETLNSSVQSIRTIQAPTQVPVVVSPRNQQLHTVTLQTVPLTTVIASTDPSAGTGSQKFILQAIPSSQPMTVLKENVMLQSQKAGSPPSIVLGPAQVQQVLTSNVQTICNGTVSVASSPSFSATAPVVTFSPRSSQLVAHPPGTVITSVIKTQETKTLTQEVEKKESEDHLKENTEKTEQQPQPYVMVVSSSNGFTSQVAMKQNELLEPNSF
Chain of CRX (O43186 whole entry): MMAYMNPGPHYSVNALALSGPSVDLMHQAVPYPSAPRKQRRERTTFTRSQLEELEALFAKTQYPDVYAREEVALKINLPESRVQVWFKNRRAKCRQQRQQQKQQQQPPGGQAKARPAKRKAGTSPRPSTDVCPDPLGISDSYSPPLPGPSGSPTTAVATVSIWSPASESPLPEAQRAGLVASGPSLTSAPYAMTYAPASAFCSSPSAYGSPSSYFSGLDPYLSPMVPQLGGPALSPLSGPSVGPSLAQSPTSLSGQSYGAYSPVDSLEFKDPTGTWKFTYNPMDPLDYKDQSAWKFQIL
Chain of ETV5 (P41161 whole entry): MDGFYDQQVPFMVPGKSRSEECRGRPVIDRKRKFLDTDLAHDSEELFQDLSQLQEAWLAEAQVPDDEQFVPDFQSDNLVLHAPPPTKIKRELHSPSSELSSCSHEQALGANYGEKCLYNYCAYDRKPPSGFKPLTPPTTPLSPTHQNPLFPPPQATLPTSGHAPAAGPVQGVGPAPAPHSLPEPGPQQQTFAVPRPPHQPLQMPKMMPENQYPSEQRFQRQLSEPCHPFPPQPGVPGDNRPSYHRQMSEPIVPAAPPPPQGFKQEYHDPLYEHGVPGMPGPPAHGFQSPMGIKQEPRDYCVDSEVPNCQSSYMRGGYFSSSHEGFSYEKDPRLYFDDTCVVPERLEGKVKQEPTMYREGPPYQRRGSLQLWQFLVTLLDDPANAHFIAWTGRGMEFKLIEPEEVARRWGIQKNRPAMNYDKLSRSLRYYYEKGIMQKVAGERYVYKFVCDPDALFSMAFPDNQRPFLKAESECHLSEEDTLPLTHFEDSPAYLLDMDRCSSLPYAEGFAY
Chain of ETV1 (P50549 whole entry): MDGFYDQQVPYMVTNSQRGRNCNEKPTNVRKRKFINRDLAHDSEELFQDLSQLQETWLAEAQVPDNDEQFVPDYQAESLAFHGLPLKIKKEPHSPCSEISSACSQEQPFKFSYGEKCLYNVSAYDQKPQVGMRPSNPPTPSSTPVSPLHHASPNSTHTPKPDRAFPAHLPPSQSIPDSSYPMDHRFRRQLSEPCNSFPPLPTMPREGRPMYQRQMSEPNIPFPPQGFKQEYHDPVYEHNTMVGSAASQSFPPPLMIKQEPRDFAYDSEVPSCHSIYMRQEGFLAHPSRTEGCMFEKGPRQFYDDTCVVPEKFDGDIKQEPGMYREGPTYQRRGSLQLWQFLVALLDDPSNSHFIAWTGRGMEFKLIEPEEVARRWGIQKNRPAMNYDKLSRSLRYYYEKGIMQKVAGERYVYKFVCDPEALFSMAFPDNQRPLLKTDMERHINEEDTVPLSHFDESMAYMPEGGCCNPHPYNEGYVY
Chain of HSF1 (Q00613 whole entry): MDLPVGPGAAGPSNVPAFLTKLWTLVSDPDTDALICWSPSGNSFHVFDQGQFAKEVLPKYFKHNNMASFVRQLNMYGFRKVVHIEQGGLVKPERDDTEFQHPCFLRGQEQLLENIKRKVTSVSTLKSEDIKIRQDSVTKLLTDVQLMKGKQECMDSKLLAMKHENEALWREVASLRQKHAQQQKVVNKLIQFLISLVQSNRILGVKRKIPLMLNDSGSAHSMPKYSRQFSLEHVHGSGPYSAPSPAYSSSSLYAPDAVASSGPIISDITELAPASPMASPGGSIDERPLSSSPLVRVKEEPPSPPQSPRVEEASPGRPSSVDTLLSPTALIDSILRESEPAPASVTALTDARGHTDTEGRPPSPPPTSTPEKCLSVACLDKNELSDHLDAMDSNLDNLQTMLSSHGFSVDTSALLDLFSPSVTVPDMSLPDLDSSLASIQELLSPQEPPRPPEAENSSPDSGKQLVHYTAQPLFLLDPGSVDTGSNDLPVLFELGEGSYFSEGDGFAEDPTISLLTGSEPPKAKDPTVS
Chain of ELF4 (Q99607 whole entry): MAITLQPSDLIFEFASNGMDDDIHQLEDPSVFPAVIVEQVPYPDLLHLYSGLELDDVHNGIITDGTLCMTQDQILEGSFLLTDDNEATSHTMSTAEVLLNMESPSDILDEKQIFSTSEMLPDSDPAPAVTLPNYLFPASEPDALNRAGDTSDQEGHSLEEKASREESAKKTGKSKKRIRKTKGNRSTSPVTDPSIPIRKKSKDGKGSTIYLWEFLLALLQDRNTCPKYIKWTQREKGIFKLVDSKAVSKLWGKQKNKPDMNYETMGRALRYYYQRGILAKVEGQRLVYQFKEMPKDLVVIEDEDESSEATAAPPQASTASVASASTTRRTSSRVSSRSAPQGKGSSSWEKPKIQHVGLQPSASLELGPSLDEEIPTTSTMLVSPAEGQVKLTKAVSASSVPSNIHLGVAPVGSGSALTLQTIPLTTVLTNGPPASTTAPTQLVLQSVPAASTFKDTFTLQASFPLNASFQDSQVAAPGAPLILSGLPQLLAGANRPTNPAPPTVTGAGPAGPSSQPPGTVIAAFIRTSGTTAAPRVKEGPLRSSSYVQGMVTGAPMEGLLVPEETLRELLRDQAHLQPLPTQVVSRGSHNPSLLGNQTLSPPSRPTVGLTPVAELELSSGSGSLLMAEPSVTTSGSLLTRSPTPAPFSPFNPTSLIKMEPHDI
Chain of SPIB (Q01892 whole entry): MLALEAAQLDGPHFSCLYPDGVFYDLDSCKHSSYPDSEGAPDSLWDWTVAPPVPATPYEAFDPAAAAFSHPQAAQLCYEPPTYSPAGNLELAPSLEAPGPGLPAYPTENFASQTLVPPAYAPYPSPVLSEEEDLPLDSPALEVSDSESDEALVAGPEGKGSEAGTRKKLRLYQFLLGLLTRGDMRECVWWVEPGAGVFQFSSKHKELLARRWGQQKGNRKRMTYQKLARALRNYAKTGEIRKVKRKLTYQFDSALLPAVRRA

Sequence: GATCTC
- binding signal [1]: 1.43 fold enrichment (6-mer frequency, TF over GST control)
- binding signal [2]: 1.19 fold enrichment (6-mer frequency, TF over GST control)
- binding signal [3]: 1.16 fold enrichment (6-mer frequency, TF over GST control)
- binding signal [4]: 1.2 fold enrichment (6-mer frequency, TF over GST control)
- binding signal [5]: 1.27 fold enrichment (6-mer frequency, TF over GST control)
- binding signal [6]: 1.42 fold enrichment (6-mer frequency, TF over GST control)
- binding signal [7]: 1.28 fold enrichment (6-mer frequency, TF over GST control)
- binding signal [8]: 1.25 fold enrichment (6-mer frequency, TF over GST control)
- binding signal [9]: 1.23 fold enrichment (6-mer frequency, TF over GST control)
- binding signal [10]: 1.2 fold enrichment (6-mer frequency, TF over GST control)
- binding signal [11]: 1.27 fold enrichment (6-mer frequency, TF over GST control)
- binding signal [12]: 1.42 fold enrichment (6-mer frequency, TF over GST control)
- binding signal [13]: 1.26 fold enrichment (6-mer frequency, TF over GST control)
- binding signal [14]: 1.3 fold enrichment (6-mer frequency, TF over GST control)
- binding signal [15]: 1.22 fold enrichment (6-mer frequency, TF over GST control)
- binding signal [16]: 1.3 fold enrichment (6-mer frequency, TF over GST control)
- binding signal [17]: 1.23 fold enrichment (6-mer frequency, TF over GST control)
- binding signal [18]: 1.46 fold enrichment (6-mer frequency, TF over GST control)
- binding signal [19]: 1.35 fold enrichment (6-mer frequency, TF over GST control)
